Assay results published in PubChem BioAssay (NCI).
This is part of a sample that, as a whole, favours compounds with a hit. Of some 79,000 tested, about 15% had one in any assay. Values without a mark were called inactive. Active and inactive are the calls of the source. Cut-off read from the data, not from the text of the source: active = growth inhibition above about 70%; inactive = the rest.

How the values were obtained:
[1] = NCI Yeast Anticancer Drug Screen. Data for the rad50 strain (AID 155);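 note: 0% = growth of vehicle-only cultures of the same strain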; conditions: S. cerevisiae rad50 strain growth inhibition, hits give high values; at 50.0 µM unless noted
Outline: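 Genetically altered yeast (DNA repair pathway); compound treatment; growth inhibition vs vehicle ctrl.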

[2] = NCI Yeast Anticancer Drug Screen. Data for the mec2-1 strain (AID 157); conditions: S. cerevisiae mec2-1 strain, hits give high values; at 50.0 µM unless noted
Outline: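 Test agents were screened against the mec2-1 yeast strain, with defined DNA repair or cell cycle alteration. Growth was scored as inhibition against vehicle-only controls.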

[3] = NCI Yeast Anticancer Drug Screen. Data for the sgs1 mgt1 strain (AID 161);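 note: 0% = growth of cultures given vehicle only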; conditions: S. cerevisiae sgs1 mgt1 strain, hits give high values; at 50.0 µM unless noted
Outline: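 Mutant yeast exposed to compound; growth scored against vehicle-only wells.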

[4] = NCI Yeast Anticancer Drug Screen. Data for the cln2 rad14 strain (AID 165);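 note: 0% = growth equal to vehicle treated cultures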; conditions: S. cerevisiae cln2 rad14 strain, hits give high values; at 50.0 µM unless noted
Outline: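 Growth of compound-exposed yeast (cln2 rad14 genotype) measured and expressed as inhibition relative to vehicle.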

[5] = NCI Yeast Anticancer Drug Screen. Data for the bub3 strain (AID 167); conditions: S. cerevisiae bub3 mutant strain, hits give high values; at 50.0 µM unless noted
Outline: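 Yeast carrying a defined mutation is treated with each compound, and growth is compared with that of vehicle-exposed cells to give inhibition.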

[6] = NCI Yeast Anticancer Drug Screen. Data for the mlh1 rad18 strain (AID 175); conditions: S. cerevisiae mlh1 rad18 strain growth inhibition, hits give high values; at 50.0 µM unless noted
Outline: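 In this whole-cell yeast screen, a strain with altered DNA damage repair is challenged with compound, and its growth is measured against matched vehicle-treated controls.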

Compound	growth inhibition [1]	growth inhibition [2]	growth inhibition [3]	growth inhibition [4]	growth inhibition [5]	growth inhibition [6]
O=C(O)/C(Cc1cn[nH]n1)=N\O	-20.3%	-29.9%	-51.7%	-77%	-39.4%	-32%
NNC(=O)CC(=O)NN	6.9%	2.05%	-11.4%	-10.7%	2.95%	18.4%
O=C1NCC1c1ccccc1 (configuration not stated)	-12%	-4.85%	-8.65%	5.35%	19.1%	3.45%
CCC1([N+](C)(C)C)CSC1C (configuration not stated)	5.15%	2.9%	4.35%	-26.6%	-8.65%	-0.95%
CC(=O)C(C)(CC#N)C(CC=O)CCC#N (configuration not stated)	15.9%	4.7%	10.2%	-1.45%	14%	-1%
Cc1cc(C(C)(C)C)cc(CNC2CCCCC2)c1O	-4.35%	-27.4%	-25.4%	-18%	-35.2%	10.2%
COc1cc(OC)c2c(c1)C(C)(C)CCC2(C)C	9.2%	2.9%	-7.45%	-23.4%	16.2%	4.4%
Nc1[nH]c(=O)[nH]c(=O)c1[N+](=O)[O-]	5.4%	-6.8%	-7.1%	-8.5%	-9.35%	-3.15%
Cc1ccc2c(ccc3nc(N)nc(N)c32)c1	-0.4%	11.5%	-5.55%	-42.9%	-47.3%	-2.65%
C/C(N)=N\O	20.1%	4.1%	2.45%	9.85%	0.1%	1.65%
CN(C)C(=O)C(c1ccccc1)C(c1ccccc1)N(C)C=O (configuration not stated)	-3.5%	-2.2%	0.2%	-3.3%	-8.3%	25.1%
CCOC(=O)C1=C(c2ccccc2)OC(N)=C(C#N)C1c1ccccc1Cl (configuration not stated)	28.4%	18.7%	24.6%	-21.4%	39.9%	51.5%
CN(C)c1ccc(/[N+]([O-])=N/N2C(=O)c3ccccc3C2=O)cc1	-25.1%	-24.4%	-20.9%	-52%	-22.9%	-25.5%
O=C1OC(=O)C2=C1CCc1ccc3ccccc3c12	-29.8%	-22.1%	5.9%	-29.6%	5.75%	-5.2%
O=C(O)c1cc(C(=O)O)cc(C(=O)O)c1	-1.55%	-16.2%	-8.1%	-56.9%	-3.05%	-30.1%
O=NN(CCCl)C(=O)Oc1ccccc1	-1.95%	-10.6%	-0.05%	0.15%	-1.9%	-11.3%
CCOC(=O)/C(=C\c1ccccc1)c1ccccc1	7.15%	5.5%	9.65%	7.85%	27.1%	-6.8%
COc1ccc2c(c1)[n+](=O)c(C(=O)C/C(=N/NC(=O)C[N+](C)(C)C)C(=O)Nc1cccc(C)c1C)c(C)n2O	-23.6%	-2.25%	-41%	-5.5%	22.9%	-13.9%
COc1ccc(NC(=O)Nc2ccc(F)cc2)c(OC)c1	16.1%	4.9%	10.9%	13.9%	24.2%	7.45%
O=C(CSc1nc(-c2ccccc2)c(-c2ccccc2)[nH]1)N/N=C/c1ccc(O)cc1	-8.15%	-3.2%	-12.2%	-21.9%	5.6%	-25.6%
CCCCCCCCCCCCCCCCCn1nnnc1N	-8.3%	11.6%	-7.3%	-9.95%	-12.3%	-11.4%

Compound	growth inhibition [1]	growth inhibition [2]	growth inhibition [3]	growth inhibition [4]	growth inhibition [5]	growth inhibition [6]
O=C(NCCCl)NC1C(O)OC(CO)C(O)C1O (configuration not stated)	93.2% (active)	96% (active)	93.8% (active)	76.5% (active)	96.8% (active)	96.7% (active)
Nc1ncc(C(=O)O)s1	-17.3%	-4.6%	-23.1%	7.35%	3.35%	-4.8%
C=CCCC(CCC=C)(C(=O)O)C(=O)O	-7.1%	-9.7%	-16.7%	6.65%	-20.9%	-36.8%
CC(=O)OCc1c(COC(C)=O)c(-c2ccc(Cl)cc2)n2c1CCC2	34%	16.6%	19.3%	-18.1%	9.6%	23.9%
C1=C(c2ccccc2)N(C2CCCCC2)C(c2ccccc2)=CN1Cc1ccccc1	45%	31.9%	69.5%	42%	50.1%	70.8% (active)
Cc1ccc(S(=O)(=O)N/N=C(/c2nc3ccc([N+](=O)[O-])cc3[nH]c2=O)C(O)c2ccc(C(O)/C(=N\NS(=O)(=O)c3ccc(C)cc3)c3nc4ccc([N+](=O)[O-])cc4[nH]c3=O)cc2)cc1 (configuration not stated)	-16.6%	-27.6%	-26.2%	0.6%	-32.7%	-10.3%
S=C(NC1CCCCC1)SSSSC(=S)NC1CCCCC1	15.7%	5%	22.2%	9.55%	13.9%	20.2%
CCOC(=O)/C(C#N)=C/c1ccc(C)cc1	10.4%	15.8%	11.2%	6.15%	22.3%	22.9%
CC(=O)ONC(C(=O)C(C)(C)C)C(=O)C(C)(C)C	-1.4%	-4.4%	-3.9%	24.7%	-2.7%	-4.8%
CN(CCO)CCCC1COc2ccccc2O1 (configuration not stated)	-31.6%	-39.1%	-21.1%	6.5%	-8.65%	-8.35%
S=C(NC1CCCCC1)SSSC(=S)NC1CCCCC1	-6.7%	-4.65%	-8.05%	15.2%	-17.4%	6.8%
O=C(N/N=C/c1ccc2c(c1)OCO2)c1ccccc1	12.7%	-11.1%	6.25%	-35.5%	1.8%	22.4%
CN1CCC(O)CC1	7.6%	-23.4%	-11.3%	-0.35%	6.35%	-3%
CC1(C)CC(=O)C(/C=N/C(=S)Nc2ccc(S(N)(=O)=O)cc2)=C(O)C1	-41.5%	-68.5%	-23.8%	-8.55%	-16.6%	-30.4%
CC(C)(O)C[N+](=O)[O-]	5.85%	-1.8%	0.85%	-7.7%	0%	3.05%
CC(C)OC(=O)C(O)c1ccccc1 (configuration not stated)	18.2%	-17.1%	-25.4%	-50%	-9.45%	8.2%
COc1ccc(NC(=O)/C(=N\NC(=O)C[n+]2ccccc2)c2c(O)c3ccc(O)cc3oc2=O)c([N+](=O)[O-])c1	26.6%	47.2%	29.4%	7.55%	39.5%	39.1%
NC(=O)C1(N2CCCC2)CCN(Cc2ccccc2)CC1	-9.2%	-18.9%	-17.6%	-1.6%	-10.6%	-15.8%
COC(=O)C1(C(C)C(=O)c2ccccc2)NC(=S)NC(=O)C1C#N (configuration not stated)	-6.1%	-16.7%	-35.2%	-11.8%	-14.4%	-25.8%
O=C(O)CN(CCCN(CC(=O)O)CC(=O)O)CC(=O)O	-5%	0.85%	-2.5%	-14%	-7.4%	-30.2%
CC(=O)[CH-]C(=O)c1ccccc1.CC(=O)[CH-]C(=O)c1ccccc1.CC1(C)OCC(C2OC3OC(C)(C)OC3C2[O-])O1.CC1(C)OCC(C2OC3OC(C)(C)OC3C2[O-])O1.[Ti+4] (configuration not stated)	29.9%	5.65%	14.8%	14.9%	27.9%	20.2%
